# Screening results (PubChem BioAssay)
# HCV inhibitor – HCV inhibition. Huh7.5.1 HCVcc-Cre infection, luciferase reporter, 44 h. Potency, µM (top dose mostly 41.8 µM), inactives show at the highest dose activity change, negative = inhibition, usual class: inhibitors. 340,000 tested, 3.4% active. AID 651820; further: potency means the concentration at half of the fitted maximal effect
#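 Reporter virus HCVcc-Cre (~0.5 moi) infects cells exposed to compound; seeding density 1,000 cells/well with 4 h settling beforehand. Luminescence, 15 sec read, taken 44 h post-infection following a 15 min RT substrate incubation.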
# VACV mCherry inh – inhibitors of vaccinia virus infection (mCherry reporter signal); Vaccinia virus mCherry reporter infection, fluorescence; 310,000 tested, 0.63% active; Potency, µM (top dose mostly 36.5 µM), inactives show at the top dose activity change, negative = inhibition, actives largely listed as inhibitors; calls by dose curve; tested in A549 cells; further: potency means the concentration at half of the fitted maximal effect; nearly all actives have a fitted effect of over 35% in size
# Vaccinia Venus – vaccinia inhibition (Venus reporter); 330,000 tested, 0.46% active; AID 720580; Vaccinia virus Venus reporter expression, fluorescence; Potency, µM (doses to about 36.5 µM), inactives show top-dose activity change, negative = inhibition, usual class: inhibitors; calls by dose curve; tested in A549 cells; further: potency means the concentration at half of the fitted maximal effect; nearly all actives have a fitted effect of over 30% in size
# HCMV antiviral – human cytomegalovirus inhibition; activity change, negative = inhibition, % at 57.5 µM; HFF cells, HCMV-luciferase reporter, 72 h; active compounds read low; AID 1259415; 410,000 tested, 4.5% active; in the data active means activity change below about -60%; inconclusive means no clear call, values can overlap the other calls; inactive means above about -39%
#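 Inhibition of viral replication was scored as loss of reporter luminescence in HFFs infected with HCMV-luciferase (MOI 1 PFU/cell) for 72 h; compounds tested at 2 doses, normalized to buffer and Salinomycin controls.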
# FMDV inh – antivirals against foot and mouth disease virus. FMDV antiviral cell-based qHTS. Potency, µM (series often up to 57.9 µM), for inactives: at the highest dose activity change, negative = inhibition, hits mostly inhibitors. 410,000 tested, 1.2% active; calls by dose curve; tested in HEK293T cells; further: read-out not given here; potency means the concentration at half of the fitted maximal effect; nearly all actives have a fitted effect of over 45% in size
# Giardia FBPA inh – blocks Giardia fructose-bisphosphate aldolase activity | A8B2U2 | purified Giardia FBPA | Potency, µM (top dose mostly 59.6 µM), inactives show at the top dose activity, negative = inhibition, actives largely listed as inhibitors | 290,000 tested, 0.71% active; further: potency means the concentration at half of the fitted maximal effect; nearly all actives have a fitted effect of over 55% in size
# Target sequence (A8B2U2 whole entry, looked up): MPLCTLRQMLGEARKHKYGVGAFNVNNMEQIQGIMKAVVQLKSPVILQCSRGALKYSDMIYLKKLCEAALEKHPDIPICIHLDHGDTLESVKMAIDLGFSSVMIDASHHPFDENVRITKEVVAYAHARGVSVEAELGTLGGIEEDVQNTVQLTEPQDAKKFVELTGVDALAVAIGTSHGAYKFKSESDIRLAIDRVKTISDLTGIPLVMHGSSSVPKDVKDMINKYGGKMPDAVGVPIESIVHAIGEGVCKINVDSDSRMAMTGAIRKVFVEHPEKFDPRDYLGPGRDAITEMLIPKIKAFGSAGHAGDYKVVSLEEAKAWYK
#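 40 nM FBPA preincubated 10 min at RT with compound (up to 57.5 uM final), then substrate plus GAPDH/TPI/NAD/arsenate coupling and diaphorase/resazurin added. Fluorescence read after 20 min at RT, 525/598 nm.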
# The depositor's hits bear a star; i = inactive; ? = inconclusive; · = not tested or not shown; [ ] = remark or other dose. Shown are actives, neighbours in structure and some others; about 7.5% of the full set was active somewhere. Unless noted, the call rests on the fitted dose curve; in most records, active means well fitted curve in the direction sought with a large enough effect; inconclusive means small, poorly fitted or top-dose-only effect, or another doubt; inactive means no such curve, though single readings can be large; an effect the other way counts as inactive or inconclusive. On the % scale 0 is the no-effect control and ±100 the full control effect.
SMILES,HCV inhibitor,VACV mCherry inh,Vaccinia Venus,HCMV antiviral,FMDV inh,Giardia FBPA inh
COc1cc(OC)cc(C(=O)NCCN2C(=O)S/C(=C\c3cccs3)C2=O)c1,8.9µM*,-11%,-25%,-7,?,0%
O=C(COc1cccc2cccnc12)Nc1cccc(S(=O)(=O)N2CCCC2)c1,10µM*,·,·,-9,?,·
CCOC(=O)c1ccc2c(c1)sc(=NC(=O)c1ccco1)n2CCOC,-11%,-4%,-1%,-68*,5%,-1%
CN(C)Cc1ccccc1Sc1cccc2ccccc12,?,?,-26%,-22,?,-16%
CN(Cc1ccccc1F)c1nc(-c2cccs2)nc2ccccc12,?,i,0%,-60*,?,18%
Cc1ccc(NC(=O)C(=O)c2c(-c3ccccc3)cc3ccccn23)cc1S(=O)(=O)N1CCOCC1,?,·,·,-76*,-16%,-3%
COc1cc(C(=O)Oc2ccc(/C=N/NC(=O)c3ccncc3)cc2)cc(OC)c1OC,-12%,·,·,22,-11%,8%
COc1ccc(C(=O)NCCn2ccc3ccccc32)cc1,-4%,·,?,-25,-4%,-3%
CC(=O)Nc1ccc(Oc2ccccc2)cc1,12%,·,·,-36,-4%,-8%
CCCCc1nc2c(c3c1C[C@H](C)OC3)CN(S(=O)(=O)c1ccc(Cl)c3nonc13)CC2,·,·,·,·,·,4%[12.9 µM]
CCc1ccc(-c2nn(CC(=O)Nc3ccccc3C)c3c2cnc2ccc(C)cc23)cc1,·,-9%,7%,-3,9%,·
O=C(CSc1nnc(CNc2ccc(F)cc2)n1CC1CCCO1)N1CCOCC1 (centres undefined),14%,i,-5%,-98*,11%,-2%
COc1ccc(OC)c(S(=O)(=O)N(C)CC(=O)Nc2cc(Cl)ccc2OC)c1,11µM*,·,-21%,5,?,0%
C=C1CCC2[C@](C)(CO)[C@H](O)CC[C@@]2(C)[C@@H]1C/C=C1\C(=O)OC[C@H]1O (some centres undefined),?,-17%,-9%,-107*,?,·
O=c1cnn(Cc2ccc(F)cc2)c2ccccc12,1%,-19%,-4%,-17,3%,12%
CN(C)CC(C(=O)c1ccccc1)c1ccccc1 (centres undefined),?,14µM*,10µM*,?,18µM*,-12%
COc1ccc2c(c1)c(CC(=O)Nc1ccccc1OC)c(C)n2C(=O)c1ccc(Cl)cc1,?,i,-13%,-13,-18%,3%
O=C1NC(=O)C(=Cc2ccc(N3CCOCC3)o2)C(=O)N1,19%,i,-6%,-1,9%,-5%
CC(C)Cn1c(=O)c2sccc2n2c(CCCC(=O)NC3CCCCC3)nnc12,·,-7%,-10%,?,-2%,·
Cn1cc(/C=N/NC(=O)c2cccc([N+](=O)[O-])c2)c2ccccc21,10µM*,-11%,-15%,-22,1%,0%
COc1cc(OC)cc(C(=O)Nc2ccc(S(=O)(=O)N3CCCCC3c3cccnc3)cc2)c1 (centres undefined),·,-8%,-28%,-68*,?,·
N#Cc1ccc(-c2ccco2)nc1SCC(=O)c1ccc(Cl)cc1,4.5µM*,-19%,-9%,-34,-18%,20%
CCN1C(=O)CC(C(C)C)N(C2CCCC2)c2nc(Nc3ccc(C(=O)NC4CCN(C)CC4)cc3OC)ncc21 (centres undefined),17%[8.37 µM],?,10µM*,·,?,·
Cc1cnc(SCc2ccccn2)nc1C1CCCN(C(=O)c2noc3c2CCCC3)C1 (centres undefined),·,-16%,?,·,20µM*,·
Cc1ccc(C(=O)CSc2nc(-c3ccccc3)ccc2C#N)cc1,-12%,-3%,-6%,-25,-9%,3%
SMILES,HCV inhibitor,VACV mCherry inh,Vaccinia Venus,HCMV antiviral,FMDV inh,Giardia FBPA inh
COc1ccc(CCNC(=O)c2cnc3sc(N4CCCCCC4)nn3c2=O)cc1,·,?,?,-7,?,·
CCNC1CCC(Nc2ccnc3cc(Cl)ccc23)CC1 (centres undefined),13µM*,-2%,-24%,5,-22%,·
Cc1nc2c(c(=O)[nH]1)CSCC2,·,·,·,·,-11%,5%
COc1ccc(NC(=O)c2cc(-c3ccncc3)nc3ccc(Br)cc23)cc1OC,13µM*,-1%,6%,-90*,-19%,1%
Nc1sc2c(c1C(=O)c1ccc(Cl)cc1)CCCC2,·,·,·,·,·,-23%
CCOc1ccc(CCNC(=O)CCCc2nnc3n(CCCOC)c(=O)c4sccc4n23)cc1,·,-15%,-9%,?,-7%,·
COc1ccccc1N(CC(=O)NC1CCCC1)S(=O)(=O)c1cccc(C(F)(F)F)c1,7%,0%,-19%,-31,-11%,·
CCN1CCN(C(c2ccc(C(F)(F)F)cc2)c2ccc3cccnc3c2O)CC1 (centres undefined),7.1µM*,?,?,-85*,?,-4%
Cc1ccc(-c2nc(C)c(CCNC(=O)C(=O)Nc3cc(C)ccc3C)s2)cc1,·,-2%,4%,12,-8%,·
CCOC(=O)c1c(C)nsc1NC(=O)C1CCCCC1,-14%,-8%,-7%,-33,4%,2%
O=C(Cc1ccc(Br)cc1)Nc1cccc(-c2cn3c(n2)SCC3)c1,?,-9%,-24%,-71*,?,4%
CC(Sc1nccn1C)C(=O)Nc1ccc(Cl)cn1 (centres undefined),14%,-11%,-3%,-12,24%,·
C=CC[C@@H](CC(=O)N(CCO)Cc1ccccc1)C(=O)N[C@@H](COC(=O)[C@@H](CC=C)CC(=O)OC(C)(C)C)Cc1c[nH]c2ccccc12,?,-28%,?,16,?,·
CC1=C(C(=O)Nc2ccccc2)C(c2ccc(C(=O)O)cc2)n2nc(SCC(=O)c3ccc(C)cc3)nc2N1 (centres undefined),·,-13%,0%,-7,47%,·
COc1ccc(-c2nc3c4cnn(-c5ccccc5F)c4ncn3n2)cc1,·,-14%,-14%,20,32%,·
CCn1c(SCC(=O)N/N=C/c2cc(OC)c(OC)c(OC)c2)nc2ccccc21,?,-5%,-15%,-18,25µM*,1%
Cc1ccc(CN2CCC(c3nc4ccc(Cl)cc4[nH]3)CC2)cc1,11µM*,-8%,?,-20,·,0%
Cc1oc(-c2ccccc2NC(=O)c2ccccc2)nc1CNC(=O)c1c(-c2ccccc2)noc1C,·,-19%,-16%,·,3%,·
CN(C)/C=N/c1nc(-c2ccc3ccccc3c2)cs1,?,-16%,-9%,129,6%,-4%
Cc1ccc(CNC(=O)CN2NS(=O)(=O)c3ccccc3C2=O)cc1,·,-13%,-15%,-13,6%,·
Cc1ccc(-c2csc(NC(=O)c3ccc4c(=O)n5c(nc4c3)CCCCC5)n2)cc1,?,-2%,-20%,-66*,7.9µM*,0%
COc1ccc(C2CC(c3cccs3)=NN2C(=O)CCl)cc1OC (centres undefined),?,?,-22%,-97*,?,-2%
Cc1cc(C)cc(C(=O)NC(=S)Nc2ccc(Cc3ccncc3)cc2)c1,?,?,-27%,-74*,?,0%
COC(=O)Cc1[nH]nc2c1C(c1cc(OC)c(OC)c(OC)c1)C(C#N)=C(N)O2 (centres undefined),11%,·,·,-7,-24%,2%
